Assay results taken from PubChem BioAssay (NCATS).
Inconclusive results are not listed. Active and inactive are the calls of the source. Calls follow the shape of the dose curve; as a rule, active = well fitted inhibition curve with a large enough effect; inconclusive = small, poorly fitted or top-dose-only effect; inactive = flat fitted curve, though single readings scatter.

Assays:
Assay in all cases: qHTS profiling for inhibitors of Plasmodium falciparum proliferation (AID 504749); also: nearly all actives have a fitted effect of over 60% in size
Conditions in all cases: P. falciparum in erythrocytes, SYBR Green DNA, 72 h; series mostly up to 28.7 µM
CP250 = test system: CP250
Outline: (§1)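 Three-day growth assay of blood-stage parasites in erythrocytes (0.3% parasitemia, 2.5% hematocrit) at 37 C, 5% CO2, quantified by SYBR Green DNA staining after overnight detergent lysis.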

CP252 = test system: CP252
Outline: as §1

CP256 = test system: CP256
Outline: as §1

CP260 = test system: CP260
Outline: as §1

CP262 = test system: CP262
Outline: as §1

CP265 = test system: CP265
Outline: as §1

CP266 = test system: CP266
Outline: as §1

CP268 = test system: CP268
Outline: as §1

CP269 = test system: CP269
Outline: as §1

CP286 = test system: CP286
Outline: as §1

CP291 = test system: CP291
Outline: as §1

CP297 = test system: CP297
Outline: as §1

CP305 = test system: CP305
Outline: as §1

CP315 = test system: CP315
Outline: as §1

CP325 = test system: CP325
Outline: as §1

CP329 = test system: CP329
Outline: as §1

CP335 = test system: CP335
Outline: as §1

DFO2036 = test system: DFO2036
Outline: as §1

DIV14 = test system: DIV14
Outline: as §1

DIV17 = test system: DIV17
Outline: as §1

Measured: Potency
Potency is read from the fitted curve at half-maximal effect.

NCC(O)CC(=O)O (stereo not given)
inactive: all assays above

CCN(CC)CCOc1ccccc1OC
inactive: all assays above

CCOC(=O)c1cc(-c2ccccc2)nc2ccc(C)cc12
inactive: all assays above

CC/C=C\C/C=C\C/C=C\C/C=C\C/C=C\C/C=C\CCC(=O)O
inactive: all assays above

Cc1ncc(C[n+]2csc(CCOP(=O)(O)OP(=O)(O)O)c2C)c(N)n1
inactive: all assays above

Nc1nccs1
inactive: all assays above

O=C(NNCS(=O)(=O)O)c1ccncc1
inactive: all assays above

CC/C=C\C/C=C\C/C=C\C/C=C\C/C=C\CCCC(=O)O
inactive: all assays above

CC(C)(CO)[C@@H](O)C(=O)NCCC(=O)NCCSSCCNC(=O)CCNC(=O)[C@H](O)C(C)(C)CO
inactive: all assays above

CC(C)CCC[C@@H](C)[C@H]1CC[C@H]2[C@@H]3CC=C4C[C@@H](O)CC[C@]4(C)[C@H]3CC[C@]12C
inactive: all assays above

CS(=O)(=O)OCC(O)C(O)COS(C)(=O)=O (stereo not given)
inactive: all assays above

O=C(O)Cc1nn(Cc2ccc(Br)cc2F)c(=O)c2ccccc12
inactive: all assays above

CCCCCCCCCCCCCC(=O)OCC(COP(=O)([O-])OCC[N+](C)(C)C)OC(=O)CCCCCCCCCCCCC (stereo not given)
inactive: all assays above

O=C(CCCCCCCCCCCCC1CCCC1)Nc1ccc(S(=O)(=O)c2ccc(NC(=O)CCCCCCCCCCCCC3CCCC3)cc2)cc1
inactive: all assays above

CC(C)=CCC/C(C)=C/CC/C(C)=C/CC/C=C(\C)CC/C=C(\C)CCC=C(C)C
inactive: all assays above

[O-][N+](=Nc1ccccc1)c1ccccc1
inactive: all assays above

COC1=C(OC)C(=O)C(C/C=C(\C)CC/C=C(\C)CC/C=C(\C)CC/C=C(\C)CC/C=C(\C)CC/C=C(\C)CC/C=C(\C)CC/C=C(\C)CC/C=C(\C)CCC=C(C)C)=C(C)C1=O
inactive: all assays above

c1ccc(-n2cnnn2)cc1
inactive: all assays above

O=C(O)CCC/C=C\C[C@@H]1[C@@H](/C=C/[C@@H](O)COc2cccc(C(F)(F)F)c2)[C@H](O)C[C@@H]1O
inactive: all assays above

Nc1nc(=O)n([C@@H]2CS[C@H](CO)O2)cc1F
inactive: all assays above

COC(=O)C(CN)c1c[nH]c2ccc(OC)cc12 (stereo not given)
inactive: all assays above

FCOC(C(F)(F)F)C(F)(F)F
inactive: all assays above

CO
inactive: all assays above

CC(C)[C@H](N)C(=O)OCC(CO)OCn1cnc2c(=O)[nH]c(N)nc21 (stereo not given in full)
inactive: all assays above

CC(C)(C)c1ccc2c(S(=O)(=O)O)c(C(C)(C)C)ccc2c1
inactive: all assays above

CC(=O)N=c1sc(S(N)(=O)=O)nn1C
inactive: all assays above

CN1CCC(OC(=O)C(Oc2ccc(Cl)cc2)Oc2ccc(Cl)cc2)CC1
inactive: all assays above

O=C(O)[C@H]1CN(C/C=C/P(=O)(O)O)CCN1
inactive: all assays above

O=C(/C=C/c1cccc(F)c1)NC1CC1
inactive: all assays above

CN1C(=O)C[C@@H](C(=O)N[C@@H](Cc2cnc[nH]2)C(=O)N2CCC[C@H]2C(N)=O)NC1=O
inactive: all assays above

O=C(O)CCC(=O)c1ccc(-c2ccccc2)cc1
inactive: all assays above

CC(CNC(=O)c1cccnc1)NC(=O)c1cccnc1 (stereo not given)
inactive: all assays above

O=C1c2ccccc2C(=O)c2c1ccc(O)c2O
inactive: all assays above

CC1C(=O)CC2C3(C)CCC2(C(C)C(=O)O)C(=O)C13 (stereo not given)
inactive: all assays above

CCN(CC)C(=S)S
inactive: all assays above

O=C(O)c1ccc(NC(=O)[C@H](Cc2ccc(O)cc2)NC(=O)c2ccccc2)cc1
inactive: all assays above

CC1=CC(=C(c2ccc(N)cc2)c2ccc(N)cc2)C=CC1=N
active: CP250 1 µM | CP252 3.16 µM | CP256 2.24 µM | CP260 2.51 µM | CP262 4.78 µM | CP265 3.16 µM | CP266 7.57 µM | CP268 6.01 µM | CP269 4.26 µM | CP286 1.41 µM | CP291 3.01 µM | CP297 4.78 µM | CP305 4.26 µM | CP315 4.78 µM | CP325 6.01 µM | CP329 4.78 µM | CP335 2.13 µM | DFO2036 2.82 µM | DIV14 1.07 µM | DIV17 1.35 µM

CNC(=O)OCc1cccc(COC(=O)NC)n1
inactive: all assays above

c1ccc2c(c1)OCC(CN1CCCCC1)O2 (stereo not given)
inactive: all assays above

O=C(O)c1ccc(OCCn2ccnc2)cc1
inactive: all assays above

CCOc1ccc(NC(=S)Nc2ccc(OCC)cc2)cc1
inactive: all assays above

COc1ccc(/C=C/C(=O)O)cc1
inactive: all assays above

CC(=O)Nc1c(I)c(C(=O)O)c(I)c(N(C)C(C)=O)c1I
inactive: all assays above

O=C(O)Cc1cc(I)c(Oc2ccc(O)c(I)c2)c(I)c1
inactive: all assays above

C=Cc1ccc(S(=O)(=O)O)cc1
inactive: all assays above

CC(=O)Oc1cccc(C(=O)O)c1OC(C)=O
inactive: all assays above

CC(C)CCCCCCc1ccc(O)cc1
inactive: all assays above

CCOc1ccc(S(=O)(=O)O)c2cccnc12
inactive: all assays above

CC(C)O
inactive: all assays above

CCC(C)[C@@H](N)C(=O)O (stereo not given in full)
inactive: all assays above

CCCCCCCCCCCCCCCCCCCCCC(=O)Nc1ccn([C@@H]2O[C@H](CO)[C@@H](O)[C@@H]2O)c(=O)n1
inactive: all assays above

Cc1cc2nc3c(=O)[nH]c(=O)nc-3n(C[C@H](O)[C@H](O)[C@H](O)COP(=O)(O)OP(=O)(O)OC[C@H]3O[C@@H](n4cnc5c(N)ncnc54)[C@H](O)[C@@H]3O)c2cc1C
inactive: all assays above

CC/C(=C(/CC)c1ccc(OP(=O)(O)O)cc1)c1ccc(OP(=O)(O)O)cc1
inactive: all assays above

ClC(Cl)Cl
inactive: all assays above

C[C@]12CC[C@@H]3c4ccc(OC(=O)c5ccccc5)cc4CC[C@H]3[C@@H]1CC[C@@H]2O
active: CP260 5.01 µM | CP286 12.6 µM | CP335 12 µM
inactive: all other assays above
